Measured values taken from PubChem BioAssay.
Active and inactive are the calls of the source.

Columns and labels:
[1] = test system: Plasmodium falciparum Sir2 (PF13_0152, Sir2A); assay: pfSir2 binders on small-molecule microarrays, primary screen, biochemical, small-molecule microarray, 635 nm fluorescence (AID 1098); conditions: small-molecule microarray binding, fluorescence 635 nm; higher = more signal;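 further: score merges spot fluorescence intensity with its signal-to-noise ratio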
[2] = small-molecule microarray binders of probe aDKK1, primary screen, biochemical, biotinylated probe, 635/667 nm fluorescence (AID 1099); conditions: higher = more signal;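 further: score merges 667nm spot fluorescence with signal to noise across triplicate slides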
[3] = small-molecule microarray binders of probe aCHRDL2, primary screen, biochemical, biotinylated probe, 635/667 nm fluorescence (AID 1100); conditions: higher = more signal
[4] = splicing luciferase reporter signal modulators, primary screen, spliceosome inhibition project, cell-based, HEK293, splice +/- reporter (AID 1101); conditions: luminescence, 24 h, higher = more signal, called active from +8 up or from −8 down;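 further: HEK293 cells carrying a splicing-competent luciferase reporter gene; test concentration not given here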
[5] = target: Fibroblast growth factor 10 (Homo sapiens) (UniProt O15520); assay: FGF10 binders on small-molecule microarrays, primary screen, biochemical, small-molecule microarray, 635 nm fluorescence (AID 1102); conditions: FGF10 binding, fluorescence 635 nm, higher = more signal
[6] = test system: glycogen synthase kinase-3 (GSK3A per assay name; protocol says GSK3B); assay: GSK3 binders on small-molecule microarrays, primary screen, biochemical, small-molecule microarray, 635 nm fluorescence, GSK3A (AID 1103); conditions: small-molecule microarray binding, fluorescence 635 nm; higher = more signal; further: the record names both GSK3A and GSK3B
[7] = target: Epidermal growth factor receptor (Homo sapiens) (UniProt P00533); assay: EGFR binders on small-molecule microarrays, primary screen, biochemical, small-molecule microarray, 635 nm fluorescence (AID 1104); conditions: EGFR binding, higher = more signal;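 further: score merges 667 nm emission intensity with spot signal to noise over triplicate slides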
[8] = target: Follistatin-related protein 3 (Homo sapiens) (UniProt O95633); assay: FSTL3 binders on small-molecule microarrays, primary screen, biochemical, small-molecule microarray, 635 nm fluorescence (AID 1105); conditions: FSTL3 binding, higher = more signal;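 further: score merges emission near 667 nm and signal to noise per printed spot across three slides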
[9] = target: Dickkopf-related protein 1 (Homo sapiens) (UniProt O94907); assay: DKK1 binders on small-molecule microarrays, primary screen, biochemical, small-molecule microarray, 635 nm fluorescence scan (AID 1106); conditions: DKK1 binding, higher = more signal;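 further: score merges emission near 667 nm with signal to noise over three replicate slides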
[10] = test system: Inhibin beta A chain (activin A); assay: INHBA (activin A) binders on microarrays, primary screen, biochemical, small-molecule microarray, 635 nm fluorescence scan (AID 1107); conditions: small-molecule microarray binding, higher = more signal;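 further: mouse activin A protein probed at 4.33 µg/mL on printed slides; score merges bound-protein fluorescence near 667 nm with spot signal-to-noise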
[11] = test system: Human papillomavirus type 1a protein E7 (residues 44-93); assay: HPV1a E7 fragment binders on microarrays, primary screen, biochemical, small-molecule microarray, residues 44-93, 635 nm fluorescence (AID 1108); conditions: small-molecule microarray binding, fluorescence 635 nm; higher = more signal;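 further: E7 fragment applied at 1 µg/mL in TBST for 1 h at 4 C; score combines spot fluorescence with its signal to noise ratio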
[12] = modulators of HCV replicon luciferase signal, primary screen, HCV replication inhibitor project, Huh7 cells, luciferase reporter (AID 1109); conditions: 48 h, higher = more signal;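 further: huh7 hepatoma cells harbouring a luciferase neomycin HCV replicon reporter; luciferase luminescence as measure of HCV replicon replication; test concentration not given here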
[13] = target: Left-right determination factor 2 (Homo sapiens) (UniProt O00292); assay: LEFTY2 binders on small-molecule microarrays, primary screen, biochemical, small-molecule microarray, 635 nm fluorescence scan (AID 1110); conditions: LEFTY2 binding, higher = more signal
[14] = target: Calmodulin-1 (Homo sapiens) (UniProt P0DP23); assay: CALM1 binders on microarrays, EGTA buffer, profiling panel, biochemical, small-molecule microarray, Cy5-labelled CALM1 (AID 1111); conditions: Cy5-CALM1 binding fluorescence, higher = more signal;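 further: labelled calmodulin applied in Tris saline Tween buffer holding calcium plus EGTA and DTT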
[15] = target: Calmodulin-1 (Homo sapiens) (UniProt P0DP23); assay: calcium-bound CALM1 binders on microarrays, profiling panel, artefact control for SMM control-protein annotation, biochemical, small-molecule microarray, Cy5-labelled CALM1, plus calcium (AID 1112); conditions: Cy5-CALM1 binding fluorescence, higher = more signal;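 further: score merges spot fluorescence with signal to noise from triplicate slides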
[16] = small-molecule microarray binders of probe aWnt5a, primary screen, biochemical, biotinylated probe, 635/667 nm fluorescence (AID 1113); conditions: higher = more signal;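 further: score merges 667 nm fluorescence intensity with signal-to-noise per printed feature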
[17] = small-molecule microarray binders of probe aShh, primary screen, biochemical, biotinylated probe, 635/667 nm fluorescence (AID 1114); conditions: higher = more signal;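 further: probe is biotin-labelled aShh protein from a stem cell growth factor screen; measures binding of labelled protein to compounds printed on the slide; score merges feature fluorescence at 667 nm with signal-to-noise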
[18] = small-molecule microarray binders of probe aNog, primary screen, biochemical, biotinylated probe, 635/667 nm fluorescence (AID 1115); conditions: higher = more signal;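 further: probe is biotinylated aNog protein used at 0.15 µg/mL for 1 h at 4 C; z-score combines 667 nm fluorescence of each spot with its signal to noise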
[19] = target: Torsin-1A-interacting protein 1 (Homo sapiens) (UniProt Q5JTV8); assay: LAP1 binders from COS7 cell lysate, primary screen, small-molecule microarray, 635/667 nm fluorescence (AID 1116); conditions: COS7-hLAP1 lysate binding, 635 nm fluorescence, higher = more signal
[20] = target: Alpha-bungarotoxin (Bungarus multicinctus) (UniProt P60615); assay: alpha-bungarotoxin binders on microarray, profiling panel, artefact control for SMM control protein annotation, biochemical, small-molecule microarray, Alexa647 label, 635/667 nm fluorescence (AID 1117); conditions: alpha-BTX-A647 binding fluorescence, higher = more signal
Alpha-bungarotoxin (Bungarus multicinctus), sequence (P60615 whole entry, looked up): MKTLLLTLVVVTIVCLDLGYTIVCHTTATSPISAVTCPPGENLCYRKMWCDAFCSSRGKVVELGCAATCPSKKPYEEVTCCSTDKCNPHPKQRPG

Dickkopf-related protein 1 (Homo sapiens), sequence (O94907 whole entry, looked up): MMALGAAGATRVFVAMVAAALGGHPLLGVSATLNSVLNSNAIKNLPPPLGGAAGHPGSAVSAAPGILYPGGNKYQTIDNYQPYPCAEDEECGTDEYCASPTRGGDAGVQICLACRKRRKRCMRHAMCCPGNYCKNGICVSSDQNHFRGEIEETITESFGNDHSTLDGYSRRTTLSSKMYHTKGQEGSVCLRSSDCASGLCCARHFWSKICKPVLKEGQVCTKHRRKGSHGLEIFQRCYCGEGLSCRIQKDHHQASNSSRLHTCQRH
Follistatin-related protein 3 (Homo sapiens), sequence (O95633 whole entry, looked up): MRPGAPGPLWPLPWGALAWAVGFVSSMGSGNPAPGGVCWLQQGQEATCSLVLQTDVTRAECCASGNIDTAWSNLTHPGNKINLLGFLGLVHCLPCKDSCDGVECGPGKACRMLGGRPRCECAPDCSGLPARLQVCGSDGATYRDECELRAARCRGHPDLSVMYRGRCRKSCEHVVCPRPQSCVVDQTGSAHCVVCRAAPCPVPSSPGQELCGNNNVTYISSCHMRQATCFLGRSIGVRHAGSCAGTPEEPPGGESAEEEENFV
Fibroblast growth factor 10 (Homo sapiens), sequence (O15520 whole entry, looked up): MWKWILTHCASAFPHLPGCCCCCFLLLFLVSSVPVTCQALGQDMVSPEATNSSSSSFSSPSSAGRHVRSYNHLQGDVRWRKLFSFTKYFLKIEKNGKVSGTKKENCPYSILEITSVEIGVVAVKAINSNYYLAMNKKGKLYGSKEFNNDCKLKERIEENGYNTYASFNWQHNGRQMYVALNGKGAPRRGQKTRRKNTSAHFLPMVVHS
Torsin-1A-interacting protein 1 (Homo sapiens), sequence (Q5JTV8 whole entry, looked up): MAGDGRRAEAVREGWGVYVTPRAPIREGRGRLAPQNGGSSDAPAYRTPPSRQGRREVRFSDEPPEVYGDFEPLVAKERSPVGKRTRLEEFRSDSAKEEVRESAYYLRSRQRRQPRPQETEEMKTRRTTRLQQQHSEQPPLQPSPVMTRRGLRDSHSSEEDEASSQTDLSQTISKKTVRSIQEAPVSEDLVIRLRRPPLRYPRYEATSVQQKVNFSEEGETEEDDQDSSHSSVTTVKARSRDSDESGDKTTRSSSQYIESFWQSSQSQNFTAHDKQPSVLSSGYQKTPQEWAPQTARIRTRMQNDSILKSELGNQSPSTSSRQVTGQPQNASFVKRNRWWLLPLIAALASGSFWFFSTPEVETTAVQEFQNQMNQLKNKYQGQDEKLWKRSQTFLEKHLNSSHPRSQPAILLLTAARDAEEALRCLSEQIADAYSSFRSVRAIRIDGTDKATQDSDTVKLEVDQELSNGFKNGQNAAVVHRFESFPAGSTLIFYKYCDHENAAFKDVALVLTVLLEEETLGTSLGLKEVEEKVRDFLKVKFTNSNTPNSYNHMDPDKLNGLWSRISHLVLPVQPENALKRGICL
Epidermal growth factor receptor (Homo sapiens), sequence (P00533 whole entry, looked up): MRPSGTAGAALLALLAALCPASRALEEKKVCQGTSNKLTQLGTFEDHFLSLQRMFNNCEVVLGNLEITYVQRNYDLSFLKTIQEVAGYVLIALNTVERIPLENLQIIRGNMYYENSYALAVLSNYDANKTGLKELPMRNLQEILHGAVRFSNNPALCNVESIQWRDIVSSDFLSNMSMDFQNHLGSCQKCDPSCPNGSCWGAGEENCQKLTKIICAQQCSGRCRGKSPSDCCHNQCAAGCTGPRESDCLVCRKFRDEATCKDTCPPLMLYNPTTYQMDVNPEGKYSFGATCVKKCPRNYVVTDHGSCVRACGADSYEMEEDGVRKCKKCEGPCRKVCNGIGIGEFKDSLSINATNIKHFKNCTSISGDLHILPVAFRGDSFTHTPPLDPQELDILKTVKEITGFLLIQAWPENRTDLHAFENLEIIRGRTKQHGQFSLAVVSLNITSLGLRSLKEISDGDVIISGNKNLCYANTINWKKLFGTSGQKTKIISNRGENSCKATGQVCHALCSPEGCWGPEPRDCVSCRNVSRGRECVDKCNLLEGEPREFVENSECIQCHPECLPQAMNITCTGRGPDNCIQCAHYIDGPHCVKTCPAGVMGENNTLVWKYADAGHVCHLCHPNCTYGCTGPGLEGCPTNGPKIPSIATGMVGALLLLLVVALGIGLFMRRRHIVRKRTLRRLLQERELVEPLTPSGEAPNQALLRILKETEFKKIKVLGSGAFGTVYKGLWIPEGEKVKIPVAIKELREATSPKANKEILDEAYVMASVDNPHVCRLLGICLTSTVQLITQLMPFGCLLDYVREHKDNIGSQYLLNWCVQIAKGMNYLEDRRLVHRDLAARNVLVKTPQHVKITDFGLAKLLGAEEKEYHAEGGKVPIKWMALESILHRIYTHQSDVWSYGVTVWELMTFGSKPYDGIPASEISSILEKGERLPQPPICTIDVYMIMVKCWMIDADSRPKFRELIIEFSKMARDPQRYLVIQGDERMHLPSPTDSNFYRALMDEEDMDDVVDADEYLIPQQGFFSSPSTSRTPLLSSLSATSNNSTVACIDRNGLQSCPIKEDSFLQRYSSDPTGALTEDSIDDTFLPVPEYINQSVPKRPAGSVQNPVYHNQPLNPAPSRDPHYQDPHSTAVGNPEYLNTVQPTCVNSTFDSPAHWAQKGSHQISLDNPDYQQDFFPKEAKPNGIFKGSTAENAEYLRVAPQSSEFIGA
Left-right determination factor 2 (Homo sapiens), sequence (O00292 whole entry, looked up): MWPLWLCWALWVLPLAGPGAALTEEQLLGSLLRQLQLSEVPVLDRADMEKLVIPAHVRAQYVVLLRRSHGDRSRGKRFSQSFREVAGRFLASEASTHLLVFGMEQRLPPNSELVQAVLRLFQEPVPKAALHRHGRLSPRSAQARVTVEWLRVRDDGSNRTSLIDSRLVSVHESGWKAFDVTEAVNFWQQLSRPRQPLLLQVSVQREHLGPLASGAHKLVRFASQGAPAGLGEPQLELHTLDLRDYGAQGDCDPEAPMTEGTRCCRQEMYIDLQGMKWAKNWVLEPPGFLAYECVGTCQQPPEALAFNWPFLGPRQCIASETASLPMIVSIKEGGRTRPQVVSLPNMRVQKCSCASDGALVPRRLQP

| Structure (SMILES) | composite z-score [1] | composite z-score [2] | composite z-score [3] | z-score [4] | composite z-score [5] | composite z-score [6] | composite z-score [7] | composite z-score [8] | composite z-score [9] | composite z-score [10] | composite z-score [11] | z-score [12] | composite z-score [13] | composite z-score [14] | composite z-score [15] | composite z-score [16] | composite z-score [17] | composite z-score [18] | composite z-score [19] | composite z-score [20] |
| --- | --- | --- | --- | --- | --- | --- | --- | --- | --- | --- | --- | --- | --- | --- | --- | --- | --- | --- | --- | --- |
| CC(C)C[C@@H]1NC(=O)C([C@@H](C)OCc2ccccc2)NC(=O)[C@@]23C(=O)N[C@@H](Cc4ccccc4)C2[C@H](C)[C@@]2(C)O[C@H]2C3/C=C/CC/C=C/CNC1=O (stereo not given in full) | 1.38 | -0.309 | -0.475 | -1.62 (inactive) | 0.699 | 0.517 | 0.432 | 0.721 | 0.445 | 1.13 | 1.12 | -2.63 | 0.458 | -0.407 | -0.543 | -0.15 | -0.0064 | -0.24 | 0.0641 | -0.0687 |
| CC(C)C[C@@H]1NC(=O)[C@@H]2C[C@H](C(=O)NCCCC[N+](C)(C)C)[C@H](c3ccc(O)cc3)N2C1=O | 1.39 | -0.0913 | -0.587 | 0.438 (inactive) | 1.3 | 0.896 | 0.81 | 1.56 | 1.79 | -0.531 | 0.39 | -0.996 | 1.05 | -0.928 | -0.768 | 0.0031 | 0.199 | 0.114 | 1.24 | 0.789 |
| O=C1N(CCS(=O)(=O)c2ccccc2)c2ccccc2[C@@H]2OC(c3ccc(OCCCO)cc3)=N[C@]12CCS(=O)(=O)c1ccccc1 | 0.982 | 0.753 | 0.585 | -0.254 (inactive) | 0.989 | 1.26 | 0.917 | 1.42 | 1.16 | 0.878 | 1.38 | 0.182 | 0.8 | 1.67 | 0.176 | 0.0142 | 0.109 | 0.0373 | 2.17 | 1.67 |
| CC(C)[Si](C#CCCCC#N)(O[C@H](c1ccccc1)c1cn([C@H](C)c2ccccc2)nn1)C(C)C | 0.475 | 0.0086 | -0.453 | -3.01 (inactive) | 0.524 | 0.973 | 0.22 | 1.08 | 0.668 | -0.301 | 1.21 | -1.91 | 0.392 | -0.0129 | -0.0984 | -0.0924 | 0.318 | -0.262 | 0.137 | 0.18 |
| CCC(CC)C(O)C1C=CC2C(=O)N(C)C(=O)C2N1N1CCCCC1 (stereo not given) | 0.669 | 1.72 | 0.906 | 1.58 (inactive) | 0.91 | 0.93 | 0.411 | 1.43 | 0.233 | 0.539 | 1.43 | -0.481 | 0.692 | 1.68 | -0.263 | 0.0229 | 0.0381 | 1.57 | 0.103 | 1.2 |
| CCc1cccc(NC(=O)O[C@H]2[C@H](OC(=O)Nc3ccc4c(c3)OCO4)[C@H](OC(=O)Nc3ccc4c(c3)OCO4)[C@@H](OC)O[C@@H]2CO)c1 | 1.44 | -0.154 | 0.226 | -1.34 (inactive) | 0.699 | 1.32 | -0.438 | 0.791 | 0.129 | 0.627 | 1.47 | -0.548 | -0.263 | 0.949 | -0.943 | -0.0087 | 0.131 | -0.312 | 0.154 | 1.18 |
| COc1ccc(C#Cc2ccc3c(c2)[C@]2(C(=O)N3)[C@H](c3ccc(OCCO)cc3)N3[C@H](c4ccccc4)[C@H](c4ccccc4)OC(=O)[C@H]3[C@@H]2C(=O)O)cc1 | 0.955 | 0.606 | 0.176 | -1.35 (inactive) | 1.42 | 1.22 | 0.398 | 1.44 | 0.183 | 0.751 | 1.46 | -1.3 | 0.362 | -0.17 | -0.893 | -0.0028 | -0.0999 | 1.81 | 0.523 | 0.485 |
| O=c1cccc(-c2ccccc2C(F)(F)F)o1 | -0.722 | 1.15 | 0.567 | 0.756 (inactive) | -0.382 | -0.363 | -0.955 | -0.722 | -0.469 | 1.11 | -0.438 | -0.445 | -0.747 | -0.294 | 0.243 | 0.421 | 0.417 | 1.08 | -0.211 | -0.678 |
| C=C(/C(=C/C[C@@H](OC(C)=O)c1ccccc1OCCO)c1cc(C(=O)OC)ccc1OC)C(C)C | 1.08 | -0.114 | -0.242 | 0.314 (inactive) | 0.419 | 0.115 | -0.209 | -0.0844 | 0.0006 | 0.772 | 0.326 | -1.69 | -0.0061 | 0.543 | -0.692 | -0.0643 | -0.304 | 0.051 | 0.385 | -0.598 |
| C[N+](C)(C)CCCCCCNC(=O)[C@H]1C[C@H]2C(=O)NCC(=O)N2[C@H]1c1cccc(OCCO)c1 | 1.75 | -0.149 | 0.0218 | -0.34 (inactive) | 0.439 | 0.548 | 0.228 | 0.969 | 1.28 | 0.169 | 0.626 | 0.643 | 1.5 | -0.748 | -0.95 | -0.096 | -0.311 | -0.231 | 0.509 | 0.355 |
| COC(=O)[C@@]1(Cc2ccc(OC)cc2)[C@H]2c3cc(C(=O)N(C)C)n(Cc4ccsc4Br)c3C[C@H]2CN1C(=O)c1ccccc1 | 0.895 | 1.08 | 0.826 | -1.84 (inactive) | -0.0197 | -0.288 | 0.374 | -0.288 | -0.414 | 0.758 | 0.835 | -0.235 | -0.318 | 1.01 | 0.511 | 0.281 | 0.696 | 1.61 | 2.24 | 0.177 |
